High-throughput results: PubChem BioAssay, The Scripps Research Institute Molecular Screening Center
Most compounds without a hit are left out; they make up all but 2.4% or so of the library.
CHO-K1 Ca antag: M1 antagonist counterscreen hit in parental CHO-K1 cells; 360,000 tested, 0.6% active; inhibition, % at 3 µM; ATP-induced calcium, Fluo-8 fluorescence;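 active = inhibition above a per-plate cutoff, the plate's mean sample inhibition plus 3 SD, cut at about 24% in these data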;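 note: 0% = DMSO plus EC80 ATP and 100% = DMSO alone without ATP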
CHO-K1 Ca ag: nonselective activator or artifact in parental CHO-K1 cells; Fluo-8 calcium fluorescence; scaled to maximal ATP response, vehicle zero; activation, % at 3 µM; 360,000 tested, 0.48% active; AID 602248; in the data active = activation above about 15%;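 note: untransfected CHO-K1 host cells lacking M1 receptor as counterscreen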
CHO-K1 Ca PAM: counter-screen for M1 PAMs: effect in parental CHO-K1 cells. ATP EC20, Fluo-8 calcium fluorescence; 0% at ATP EC20, 100% at ATP max. activation, % at 3 µM. 360,000 tested, 0.02% active. AID 602247;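 active = activation above the run cutoff, the mean activation of all test compounds plus 3 SD, cut at about 40% in these data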;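 note: peak over basal fluorescence ratio in a 140 s read after ATP addition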
CHRM1 antagonist: antagonists of human M1 muscarinic receptor. 360,000 tested, 1.3% active. P11229. CHO-K1 hM1, Fluo-8 calcium fluorescence, ACh EC80 antagonist. inhibition, % at 3 µM;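 active = percent inhibition above its own plate's cutoff, namely the mean of that plate's compound wells plus 3 SD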;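 note: peak over basal fluorescence ratio during 140 s after agonist addition; 0% = ACh EC80 plus DMSO and 100% = DMSO alone without agonist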
Target sequence (P11229 whole entry, looked up): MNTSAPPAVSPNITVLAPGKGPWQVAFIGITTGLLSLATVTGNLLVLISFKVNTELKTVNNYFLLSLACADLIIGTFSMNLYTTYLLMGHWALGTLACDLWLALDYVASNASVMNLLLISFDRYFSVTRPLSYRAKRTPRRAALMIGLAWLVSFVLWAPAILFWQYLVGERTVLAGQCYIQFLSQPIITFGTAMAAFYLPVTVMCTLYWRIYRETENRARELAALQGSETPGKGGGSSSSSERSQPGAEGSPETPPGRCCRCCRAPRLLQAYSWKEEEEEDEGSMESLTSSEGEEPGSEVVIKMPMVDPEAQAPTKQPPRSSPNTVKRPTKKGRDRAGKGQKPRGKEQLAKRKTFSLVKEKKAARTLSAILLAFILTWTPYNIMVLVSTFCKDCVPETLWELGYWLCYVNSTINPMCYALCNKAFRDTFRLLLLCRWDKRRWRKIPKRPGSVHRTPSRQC
CHRM1 PAM: human CHRM1 positive allosteric modulation; 360,000 tested, 0.088% active; activation, % at 3 µM; AID 588819; CHO-K1 hM1, Fluo-8 calcium fluorescence, ACh EC20; 0% = ACh EC20, 100% = maximal ACh; P11229; in the data active = activation above about 19%, passing the limit was not always enough
M1 ag: activates human CHRM1 receptor | CHO-K1 hM1, Fluo-8 calcium fluorescence, agonist mode; 0% DMSO, 100% acetylcholine EC100 | activation, % at 3 µM | 360,000 tested, 0.33% active;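 active = activation above the run's mean compound activation plus 3 SD, cut at about 16% in these data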;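 note: peak over basal fluorescence ratio within a 140 s kinetic read after compound addition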
Starred values were filed as active, the others as inactive.

SMILES | CHO-K1 Ca antag | CHO-K1 Ca ag | CHO-K1 Ca PAM | CHRM1 antagonist | CHRM1 PAM | M1 ag
COc1ccc(N=Nc2ccc(O)c3ncccc23)cc1 | -4 | 5 | 5 | -12 | 18 | 6
O=C(COc1cccc2ccccc12)NCc1cccnc1 | -17 | 0 | 16 | -2 | 2 | -4
CCCC(=O)Nc1nnc(Cc2ccccc2)s1 | 31* | 0 | -7 | 14 | -8 | -2
CC1(c2ccc(OC(F)F)cc2)NC(=O)N(CC(=O)Nc2ccccc2)C1=O (stereo not drawn) | 17 | 46* | 12 | 26* | -11 | 46*
COc1ccc(C)cc1Nc1n[n+](-c2ccccc2)c(-c2cc(OC)c(OC)cc2Br)s1 | -16 | 0 | 4 | -10 | 6 | -7
Cc1cccc(N2CC(O)(c3cccs3)[N+]3=C2CCCC3)c1 (stereo not drawn) | 1 | 0 | -15 | 14 | -5 | -4
CCCCc1nc2cc(C(=O)NCc3nccn3CC)ccc2o1 | -12 | 0 | 17 | 87* | -24 | -6
Cn1cc([N+](=O)[O-])c(C(=O)NC2CCCC2)n1 | 11 | 0 | -10 | -4 | 2 | -2
COC(=O)Cc1ccc(OC2(C)CCN(Cc3csc4ccccc34)C2)cc1 (stereo not drawn) | -14 | 0 | 13 | 29* | -26 | -9
COc1cccc(CN2CCNC(=O)C2CC(=O)NCC(C)(C)N2CCOCC2)c1OC (stereo not drawn) | 1 | 0 | -15 | -21 | 12 | 1
C=C1CC(C(=O)N/N=C/c2ccc(O)cc2)C1 | 25* | 0 | -15 | 13 | -8 | -5
O=C1C(Cl)=C(N2CCCCCC2)C(=O)N1c1ccc(Br)cc1 | -10 | 0 | -1 | 1 | -6 | -9
O=C(O)c1ccc2c3c(cccc13)C(=O)N(c1ccccc1)C2=O | -2 | 1 | 22 | -8 | 13 | -8
O=S(=O)(c1cc(F)ccc1F)N1CCN(c2ncnc3ccccc23)CC1 | 5 | 18* | -3 | 31* | -13 | 0
CCCC(=O)N1CCCC(c2cc(C(=O)Nc3ccccc3)no2)C1 (stereo not drawn) | 24* | 0 | -15 | -9 | 2 | -8
O=C(CN1CCc2ccccc21)Nc1ccc2c(c1)OCCCO2 | 2 | 1 | -14 | 4 | 3 | -3
CC1=CC(C)C2(CO)COC(c3cccnc3)C1C2C (stereo not drawn) | 28* | 1 | -11 | 1 | 11 | -1
Cc1nn(C)cc1CN(C)C(=O)c1cc(-c2ccccc2)nc2ccc(Br)cc12 | -3 | 7 | -4 | 34* | -7 | -1
NC(=O)c1ccc(NC(=O)COC(=O)c2ccc3c(c2)OCCO3)cc1 | -5 | 20* | 14 | 0 | 0 | -1
Cc1cc(C(=O)NN=C2CCCCCCC2)c2ccccc2n1 | 42* | 0 | -5 | -7 | 8 | -4
OCCC1CN(Cc2nc(-c3ccc(F)cc3)cs2)CCN1CCc1ccccc1 (stereo not drawn) | 7 | 3 | -8 | 12 | -16 | -11
COc1ccc(NC(=O)c2ccc(COc3ccccc3)o2)c(OC)c1 | -14 | 2 | 42* | -15 | -3 | -2
c1ccc(-c2ccccc2OCCCCN2CCCCC2)cc1 | -6 | 7 | 18 | 32* | -26 | -11
CCCCN1C(=O)c2ccc(C(=O)NCCN3C(=O)S/C(=C\c4cccnc4)C3=O)cc2C1=O | 12 | 0 | 8 | -8 | 12 | -2
C1=C(CCNc2ncnc3nc[nH]c23)CCCC1 | 2 | 8 | -9 | 28* | -19 | 2
SMILES | CHO-K1 Ca antag | CHO-K1 Ca ag | CHO-K1 Ca PAM | CHRM1 antagonist | CHRM1 PAM | M1 ag
CCC1CCCCN1CCCNC(=O)C1CCN(c2nnc(-n3cccc3)s2)CC1 (stereo not drawn) | -7 | 0 | 0 | 95* | -25 | -6
COc1ccc(Br)cc1C(=O)NC(=S)Nc1ccc(CN2CCOCC2)cc1 | -23 | 3 | 22 | 32* | -17 | -4
Cc1ccc(S(=O)(=O)N(C)c2ccc(OCC(=O)NCC3(N(C)C)CCCCC3)cc2)cc1 | 0 | 1 | 1 | 7 | -3 | -7
CCN(CC(=O)Nc1ccc(NC(C)=O)cc1)C(=O)C1(c2ccc(Cl)cc2)CCC1 | -5 | 1 | 19 | -13 | 10 | 1
N#CC1=C(N)Oc2cc(O)c(Cl)cc2C1c1cccnc1 (stereo not drawn) | 14 | 8 | 0 | -11 | 10 | 7
COc1ccc(Cl)cc1Cn1c(C)c(C(=O)NCc2ccc(C#N)cc2)sc1=O | -5 | 4 | 8 | 44* | -32 | -3
CCN(CC)C1CCN(Cc2c(C(=O)N3CCCCCCC3)nc3ccc(Cl)cn23)C1 (stereo not drawn) | 1 | 0 | -24 | 32* | -12 | -6
COc1ccccc1CCN1CCCC(CN(C)C(=O)c2ccoc2)C1 (stereo not drawn) | -8 | 0 | 7 | 44* | -20 | -5
CCOC(=O)c1sc(-c2ccc(F)cc2)cc1N | -8 | -1 | 2 | 1 | 2 | -7
CCOC(=O)/C(=C/C=C1\Sc2cc(OCC)c(OCC)cc2N1CC)C(C)=O | 30* | 46* | -15 | 27 | -21 | 70*
Cc1nn(C)cc1CN1CCCC(C(=O)c2ccc(-c3ccccc3)c(F)c2)C1 (stereo not drawn) | 12 | 26* | 15 | 52* | -26 | -9
O=C(CN1CCOCC1)Nc1ccccc1Sc1ccc(Cl)cc1 | 8 | 4 | -10 | 22* | -14 | -7
N#CC1=C(N)Oc2cc(O)c(Cl)cc2C1c1ccccc1F (stereo not drawn) | -7 | 2 | -6 | 20 | -15 | 26*
CC(CN1CCCCC1)OC(=O)c1ccc2c(c1)OCO2 (stereo not drawn) | -16 | 1 | 18 | 17 | -7 | -5
N#C/C(=C\c1c[nH]c2ccccc12)C(N)=O | -2 | 1 | -10 | -4 | 5 | 2
O=C(N/N=C/c1ccc(OC2CSC2)cc1)c1ccccc1 | -5 | 9 | 18 | 0 | -1 | 32*
NC(=O)c1nsc(C(=O)N(c2ccccc2)C(C(=O)NCc2ccc(F)cc2)c2ccc(O)cc2)c1N (stereo not drawn) | 10 | 10 | -2 | 27* | -9 | -1
CN1CCN(CC(=O)N2c3ccccc3Sc3ccccc32)CC1 | -6 | 2 | 10 | 100* | -31 | -10
Cc1ccc(SCCNC(=S)Nc2cc(C)cc(C)c2)cc1 | -5 | 4 | 15 | 21 | -19 | -3
CNc1n[nH]c(-c2ccccc2)n1 | 8 | 0 | -10 | 7 | -3 | -2
N[C@@H](C(=O)N[C@@H]1C(=O)N2C(C(=O)O)=C(Cl)CS[C@H]12)c1ccccc1 | -1 | 1 | 12 | -28 | -3 | 18*
CCCCCC(C)NC(=O)CN1C(=O)NC(C)(c2ccc3ccccc3c2)C1=O (stereo not drawn) | 3 | 0 | 12 | -4 | 14 | 18*
COc1cccc(CNS(=O)(=O)c2c(C)nc3sccn3c2=O)c1 | 2 | 2 | 1 | -3 | 0 | 2
OC1(c2cccs2)CN(c2ccccc2)C2=[N+]1CCCC2 (stereo not drawn) | -13 | 0 | 12 | -7 | 7 | -5
